From ChEMBL document CHEMBL4513216, “Probing the Open Global Health Chemical Diversity Library for Multistage-Active Starting Points for Next-Generation Antimalarials” (ACS Infect Dis, 2020) come the findings set out here.

Out of some 68,000 compounds screened, about 2,700 (4%) showed an effect of 50% or more. The sample holds strong results, similar compounds and a random draw of the others, so the mix is not that of the screen.

For this experiment, the system named is Plasmodium berghei. The experiment in a line: Screen against P. berghei liver stage (PbLuc), transformed with Luciferase, at 2uM. The following applies: tested at 2 uM. Type of experiment: functional, HepG2.
For `CCc1ncc(C(=O)NCCNC(=O)Cc2ccc(F)cc2)s1`, the INHIBITION came to 61.99%.

In the case of `Cn1nc(C2CCCN(Cc3cccc(F)c3)C2)c2nccnc21` (stereo not given), the INHIBITION worked out at -13.37%. Regarding `CN(Cc1ccc2nonc2c1)C(=O)CCc1cc2n(n1)CCCNC2`, the INHIBITION stood at -3.87%.

Regarding `NC(=O)Cn1c(SCc2noc(-c3ccsc3)n2)nnc1C1CC1`, the INHIBITION is listed as -2.44%. Consider `CCc1cnc(CNC(=O)NCCc2ccc(O)cc2)s1`, for which the INHIBITION is on record as 47.59%. As to `CC(C)(NCCCOc1ccc(C#N)cc1)c1nccs1`, the INHIBITION is recorded as 9.27%. Regarding `CN(C)Cc1nn(C)c2c1CCN(C(=O)c1cccnc1)C2`, the INHIBITION is recorded as 47.97%. `CCCn1cc(-c2cc(-c3cnc(OC)nc3)c(C#N)c(N)n2)c(C)n1`: the INHIBITION worked out at 38.61%. On to `Cn1ccc(NC(=O)CN2C[C@@H]3CC[C@H]2CN(S(C)(=O)=O)C3)n1`, for which the INHIBITION is reported as 48.21%.

In the case of `Cc1cc(C(N)=O)nc(C2(C)CCCN2Cc2cnn(C)c2)n1` (stereo not given), the INHIBITION was 74.08%. As to `COCCNC(=O)Cn1c(-c2ccco2)cc2cccnc21`, the INHIBITION is 37.87%.

`O=C(c1ccn(-c2cccc(F)c2)n1)N1CCN(CCO)CC1`: the INHIBITION was 19.12%. For the compound `O=C(CN1CCC(Nc2ncccn2)CC1)Nc1ccccc1`, the INHIBITION was 36.28%.

Turning to `CCOCc1cc(CNC2CCCc3c2cnn3CC)ccc1OC` (stereo not given), the INHIBITION is 57.81%. With `O=C(NCCCNC(=O)C1CCC1)NCCn1cccc1` the figure was 7.33%; with `Cc1cc(=O)[nH]c(=O)n1-c1cccc(Cl)c1Cl`, -12.39%; with `CO[C@@H]1CCC[C@@H](NC(=O)CCCn2cncn2)[C@H]1O`, -32.51%. For `Cc1cc(C)c(CNC(=O)NCc2cc(F)cc(F)c2)c(=O)[nH]1`, the INHIBITION came to 23.42%. Consider `O=C(CCNC(=O)c1ccccc1N1CCOCC1)NC1CCCC1`, for which the INHIBITION turned out to be 58.76%.

`FC(F)(F)Cn1ccnc1CN1CCCC1c1noc(C2CC2)n1` (stereo not given): the INHIBITION is given as -2.7%. `COc1cccc(-n2cc(CN(C)C(=O)c3cnc(O)cn3)cn2)c1`: the INHIBITION is -6.27%. For `CC(NC(=O)c1ccsc1)c1ccc2c(c1)NC(=O)CO2` (stereo not given), the INHIBITION worked out at -34.61%.

Consider `CCOc1ncccc1NC(=O)Nc1c(C)nn(C(C)C)c1C`, for which the INHIBITION was found to be -10.87%. Then `COc1c(CNCc2ccc(C(=O)N3CCCC3)cc2)c(C)nn1C`, with -36.39%; and `Cc1ccc(CN2CC[C@H]3CO[C@H](CN(C)Cc4ccco4)[C@H]3C2)s1`, with 59.03%; and `C/C(=C\c1ccccc1)CN1CCCC(c2nnc3n2CCNCC3)C1` (stereo not given), with 36.51%. Take `CC(CO)NC(=O)Nc1ccc(COC2CCCC2)cc1` (stereo not given): the INHIBITION came to 31.97%. On to `F[C@@H]1CN(Cc2cccnc2)C[C@@H]1OCc1nc2ccccc2[nH]1`, for which the INHIBITION came out at 20.41%. With `Cc1cc(C)c2c(N(C)CC3COCCO3)ncnc2n1` (stereo not given) the figure was 55.7%; with `CCn1cc(-c2cc(-c3cc(CN(C)C)cs3)nc(N)c2C#N)c(C)n1`, 42.48%.
